Screening results from PubChem BioAssay.
PREPL inhibitor: PREPL enzyme inhibitors, primary screen, biochemical, fluorescence polarization. recombinant PREPL, fluorescence polarization activity-based probe. AID 2751, 2010. 320,000 compounds, 0.68% hits. Prolyl endopeptidase-like (Homo sapiens), Q4J6C6. inhibition, % at 5.96 µM; in the data active = inhibition above about 43%;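 also: 0% = enzyme with DMSO and 100% = wells lacking enzyme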
EBNA-1 inhibitor: EBNA-1 DNA-binding inhibitors, primary screen, biochemical, fluorescence polarization; inhibition, % at 14.8 µM; 300,000 compounds, 0.34% hits; AID 1950, 2009; in the data active = inhibition above about 28%
LYPLA1 inh: LYPLA1 inhibitors, primary screen, counter-screen for PME1 inhibitor project, biochemical, fluorescence polarization, FP-Rh probe ABPP. inhibition, % at 5.9 µM. Acyl-protein thioesterase 1 (Homo sapiens), O75608. recombinant LYPLA1. 320,000 compounds, 0.16% hits. AID 2174, 2009;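 active = inhibition above the mean of all tested compounds plus 3 SD, set per campaign, cut at about 14% in these data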;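 also: inhibitors block serine hydrolase probe labeling of LYPLA1 so polarization falls; 0% = enzyme with DMSO and 100% = wells lacking LYPLA1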
Target sequence (O75608 whole entry, looked up): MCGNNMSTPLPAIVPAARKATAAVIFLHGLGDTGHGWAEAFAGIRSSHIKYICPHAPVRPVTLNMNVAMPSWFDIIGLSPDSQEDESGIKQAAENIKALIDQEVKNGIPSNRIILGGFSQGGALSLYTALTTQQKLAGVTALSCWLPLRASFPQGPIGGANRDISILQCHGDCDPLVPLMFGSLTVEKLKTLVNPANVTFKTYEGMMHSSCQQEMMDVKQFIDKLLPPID
ZTA DNA inh: counter-screen for EBNA-1 inhibitors: inhibitors of Epstein-Barr virus ZTA | P03206 | ZTA-DNA binding, fluorescence polarization | inhibition, % at 11 µM | 320,000 compounds, 0.15% hits; in the data active = inhibition above about 33%
Target sequence (P03206 whole entry, looked up): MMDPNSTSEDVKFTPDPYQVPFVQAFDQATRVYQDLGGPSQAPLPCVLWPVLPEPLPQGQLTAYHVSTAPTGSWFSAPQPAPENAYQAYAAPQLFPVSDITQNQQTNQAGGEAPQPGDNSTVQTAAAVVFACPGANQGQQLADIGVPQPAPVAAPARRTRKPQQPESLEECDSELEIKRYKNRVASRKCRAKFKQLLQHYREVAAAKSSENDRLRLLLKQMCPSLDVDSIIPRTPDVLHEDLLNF
LYPLA2 counter: LYPLA2 inhibitors, primary screen, counter-screen for PME1 inhibitor project, biochemical, fluorescence polarization, FP-Rh probe ABPP; Acyl-protein thioesterase 2 (Homo sapiens), O95372; recombinant LYPLA2; inhibition, % at 5.9 µM; 320,000 compounds, 0.38% hits; AID 2177, 2009;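 active = inhibition above the screen-wide mean plus 3 SD, limit set per campaign, cut at about 26% in these data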;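 also: 0% = LYPLA2 with DMSO and 100% = wells lacking LYPLA2 enzyme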
LYPLA2 confirm: LYPLA2 inhibitors, retest, confirmation, counter-screen for PME1 inhibitor project, biochemical, fluorescence polarization, FP-Rh probe ABPP. shares compounds with LYPLA2 counter. recombinant LYPLA2. inhibition, % at 5.9 µM. 1,100 compounds, 72% hits. AID 2232, 2010;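 active = mean inhibition across replicates above the hit cutoff set in the primary screen, cut at about 26% in these data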;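 also: blocked labeling of the enzyme by serine hydrolase FP-Rh probe lowers polarization; 0% = enzyme with DMSO and 100% = wells lacking LYPLA2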
LYPLA2 gel ABPP: LYPLA2 inhibitors in proteome, late-stage follow-up, gel-based competitive ABPP, fluorescence, assay provider; shares compounds with LYPLA2 counter; rhLYPLA2 in mouse brain proteome, gel ABPP FP-Rh; inhibition, % at 20 µM; 150 compounds, 30% hits; AID 652029, 2013;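 active = inhibition of LYPLA2 enzyme probe labeling above about 50%, limit read from the data; inactive = inhibition below that limit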;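 also: loss of FP-Rh probe labeling of the LYPLA2 gel band measured as band density; 0% = DMSO only control band and 100% = blank gel background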
Starred values were filed as active, the others as inactive; / = not tested or not shown. Most compounds without a hit are left out; they make up all but 1.3% or so of the library.

SMILES | PREPL inhibitor | EBNA-1 inhibitor | LYPLA1 inh | ZTA DNA inh | LYPLA2 counter | LYPLA2 confirm | others
O=C(COc1ccccc1Br)Nc1ccc(S(=O)(=O)N2CCCC2)cc1 | 6 | / | -6 | 6 | -2 | /
Cc1noc(C)c1C(=O)N1CCCC(N2CCN(c3cccc(C(F)(F)F)c3)CC2)C1 (stereo not drawn) | 15 | -12 | 3 | -6 | 30* | 24
O=C(Cn1nnc(-c2ccc3c(c2)OCO3)n1)NCc1ccccc1 | -3 | 19 | 2 | 6 | 0 | /
CCS(=O)(=O)c1nc(S(=O)(=O)c2ccc(Cl)cc2)c(N2CCC(O)CC2)s1 | 12 | -13 | -3 | 0 | 1 | /
COc1ccc(N2CCN(C(=O)c3cc4c(s3)CCCCC4)CC2)cc1 | 15 | / | 1 | -3 | 62* | 62* | LYPLA2 gel ABPP=32
COc1ccc(NC(C)=O)cc1NC(=O)C1CCN(C(=O)Nc2ccccc2)CC1 | 6 | 1 | 3 | 10 | 6 | /
CCc1noc(C)c1C(=O)Nc1cc(S(=O)(=O)N(CC)CC)ccc1N1CCOCC1 | -6 | -10 | 0 | 3 | 5 | /
COc1cc(/C=N/NC(=O)CSc2n[nH]c(=O)[nH]c2=O)cc(OC)c1O | 4 | -1 | 0 | 4 | 0 | /
O=C(c1ccccc1Cc1ccccc1)N1CCN(S(=O)(=O)c2ccccc2[N+](=O)[O-])CC1 | 24 | 3 | 3 | 22 | 0 | /
O=C(O)C1Nc2c(Cl)cc(Cl)cc2C2C=CCC12 (stereo not drawn) | 11 | 17 | 2 | 15 | 18 | /
Cc1ccc(OCCOC(=O)c2cc(S(=O)(=O)N3CCCCC3)ccc2N2CCOCC2)cc1 | 17 | / | -1 | 2 | 29* | 31*
COc1cc(/C(C)=C/c2ccccc2)c2c(c1)oc1ccccc12 | 8 | 3 | 0 | 3 | 0 | /
Cc1ccc(-n2cc(-c3ccccc3)c3c(N4CCN(C)CC4)ncnc32)cc1 | 19 | -2 | 6 | 1 | 30* | 20
CN1c2ccccc2N(C)C1(C)c1ccccc1 | 20 | 2 | -1 | 3 | -3 | /
CCCCn1c(N)c(N(Cc2ccccc2OC)C(=O)c2ccc([N+](=O)[O-])s2)c(=O)[nH]c1=O | 5 | -2 | 0 | -1 | 5 | /
Cc1ccc(C2N(c3ccc(Cl)cc3)C(=O)N3CCCN23)cc1 (stereo not drawn) | 4 | -14 | -1 | -3 | -6 | /
COc1cccc(CC(=O)NNC(=O)CN(C)S(=O)(=O)c2ccc(C)cc2)c1 | 2 | / | / | / | / | /
Fc1ccc(C2=Nn3c(Cc4ccccc4F)nnc3SC2)cc1 | -22 | 1 | 3 | 4 | 28* | 15
O=C(O)c1nn(CC(=O)N2CCN(c3ncc(C(F)(F)F)cc3Cl)CC2)c(=O)c2ccccc12 | 12 | -17 | 3 | -15 | 26* | 30*
CON=Cc1ccc(N2CCN(C(=O)c3cccc(C(F)(F)F)c3)CC2)c([N+](=O)[O-])c1 | / | / | / | / | / | / | LYPLA2 gel ABPP=88*
Cc1ccc(-c2nnc(SCC(=O)NC3CCCC3)n2C)cc1 | 2 | 15 | 3 | 9 | 8 | /
CCc1nnc(NS(=O)(=O)c2ccc(NC(=S)NC(=O)/C=C/c3ccc([N+](=O)[O-])cc3)cc2)s1 | -2 | -3 | 1 | -1 | 67* | 77* | LYPLA2 gel ABPP=37
O=C(O)CSc1cc(NS(=O)(=O)c2ccc(Cl)cc2)c2ccccc2c1O | 8 | 3 | 4 | 11 | 28* | 13
COc1ccc(/C=C2\SC(=O)N(CC(=O)Nc3cccc(C)c3)C2=O)cc1O | 15 | -3 | -13 | -26 | 41* | 38*
CCOc1ccc(CCNC(=O)CSc2nc3ncc(Cl)cc3[nH]2)cc1OCC | -2 | -9 | 5 | 5 | -3 | /
SMILES | PREPL inhibitor | EBNA-1 inhibitor | LYPLA1 inh | ZTA DNA inh | LYPLA2 counter | LYPLA2 confirm | others
C#CCOCCOCCOCCNc1nc(N2CCN(C(=O)CCCCCCCCCCNC(=O)Cn3cc(C[C@@H](C)O)nn3)CC2)nc(N2CCN(C(=O)CCCCCCCCCCNC(=O)[C@@H]([C@H](C)O)n3cc(C)nn3)CC2)n1 | 9 | 5 | -2 | -3 | 7 | /
CCc1ccc(C(=O)N2CCC(c3nc4ccccc4s3)CC2)cc1 | -5 | 1 | 0 | 9 | 49* | 39*
CC1CC(C)CN(C(=O)Cn2nnc(-c3ccc(Br)cc3)n2)C1 (stereo not drawn) | 17 | -7 | 2 | -23 | -4 | /
Cc1nc2sc(C(c3ccc(Cl)cc3)N3CCN(c4ccccc4F)CC3)c(O)n2n1 (stereo not drawn) | -2 | 4 | 5 | 4 | 29* | 30*
COc1cccc(-c2cc(C(=O)Nc3c(C)nn(Cc4ccccc4)c3C)no2)c1 | 12 | -11 | 8 | 1 | 56* | 45*
CC(=O)Nc1ccc(S(=O)(=O)Nc2nc(C)nc3sc(C)c(C)c23)cc1 | 3 | / | / | / | / | /
CC(Oc1cccc(F)c1)C(=O)Nc1ccc(N2CCOCC2)cc1 (stereo not drawn) | 34 | / | 2 | -15 | 8 | /
O=C(CCN1CCN(C(=O)c2ccccc2)CC1)c1ccc(Br)cc1 | -13 | -14 | -6 | -8 | 13 | /
O=C(CSc1ccc2c(c1)OCCO2)Nc1ncccc1O | 2 | -4 | 0 | -4 | -1 | /
O=C(CN1C(=O)COc2ccc(S(=O)(=O)N3CCOCC3)cc21)Nc1cccc(Cl)c1 | -1 | 0 | -7 | 2 | 33* | 46*
CCN1C(=O)CC(N2CCN(c3ccc(C(=O)c4ccncc4)cc3)CC2)C1=O (stereo not drawn) | -3 | -1 | -2 | 5 | 2 | /
CCCCCCCCCCCCN1[C@@H](CC(=O)O)c2cc(C(F)(F)F)ccc2S1(=O)=O | 1 | 12 | 11 | -7 | 61* | 60* | LYPLA2 gel ABPP=16
CN(Cc1nc(-c2ccccn2)no1)S(=O)(=O)c1ccc(Cl)cc1 | -1 | 4 | 2 | -6 | 28* | 26*
CCOC(=O)c1ccc(NC(=O)CC2S/C(=N/N=C3/NC(=O)CS3)NC2=O)cc1 (stereo not drawn) | 2 | 3 | 1 | 8 | 32* | 2
COc1ccc(-c2noc(CCC(=O)N3CCN(c4cccc(C(F)(F)F)c4)CC3)n2)cc1 | -13 | -1 | 5 | 12 | 69* | 67* | LYPLA2 gel ABPP=70*
Cc1ccc(NC(=O)COc2ccc(/C=N/NC(=O)CSCc3ccccc3)cc2)cc1 | -4 | 11 | -6 | -18 | -3 | /
CON=Cc1ccc(N2CCN(C(=O)c3ccc(Cl)cc3Cl)CC2)c([N+](=O)[O-])c1 | / | / | / | / | / | / | LYPLA2 gel ABPP=29
O=C(Nc1ccc(N2CCOCC2)cc1)Nc1ccc2nc(-c3ccco3)c(-c3ccco3)nc2c1 | 26 | -9 | -5 | -2 | 13 | /
